Measured values published in PubChem BioAssay (NCATS).
Inconclusive results are not listed. Values without a mark were called inactive. Calls of active or inactive are those of the source. Unless noted, the call rests on the fitted dose curve.

Key:
[1] = Cell Viability - BJ (AID 421); details: BJ fibroblast viability, qHTS;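 further: potency means the concentration at half of the fitted maximal effect; cells exposed to compound for 40 hours at 37 °C before readout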
Method in brief: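 Cytotoxicity as drop in intracellular ATP (CellTiter-Glo, 20 min RT) after 40 hr compound exposure of BJ fibroblasts at 37 °C. Titrations scaled between DMSO and 100 uM tamoxifen, Hill-fitted for AC50.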

[2] = Cell Viability - Jurkat (AID 426;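 active means dose-dependent loss of cell ATP signal giving a full or clear fitted curve, ranked by lower potency value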;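 further: potency means the concentration at half of the fitted maximal effect; cells exposed to compound for 40 hours at 37 °C before ATP read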); details: qHTS
Method in brief: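 Cells of the human T-cell leukemia line Jurkat (E6-1) are seeded at 5000 per well, treated with compound across a concentration range for 40 hours at 37 °C, then lysed with CellTiter-Glo; luminescence reports ATP.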

[3] = Cell Viability - Hek293 (AID 427;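 active means compounds whose dose-response curve shows a full or clear partial loss of cell viability, called from curve shape rather than a numeric limit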;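 further: potency means the concentration at half of the fitted maximal effect; cells exposed to compound for 40 hours at 37 °C before reading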); details: qHTS
Method in brief: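 Luminescent ATP content (CellTiter-Glo, 20 min at room temperature) was measured after a 40 hr, 37 °C compound exposure of HEK293 cells. AC50 values came from Hill-equation fits of qHTS concentration-response data normalized to DMSO and 100 uM tamoxifen.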

[4] = Cell Viability - HepG2 (AID 433); details: qHTS;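 further: potency means the concentration at half of the fitted maximal effect; potency for ATP loss meaning cytotoxicity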
Method in brief: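 HepG2 hepatocellular carcinoma cells (1500/well) were treated with compounds for 40 h at 37 °C in complete medium; intracellular ATP was read by CellTiter-Glo luminescence. Data were normalized to DMSO and 100 uM tamoxifen, and AC50 came from Hill fits.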

[5] = Cell Viability - MRC5 (AID 434); details: MRC5 lung fibroblast viability, qHTS;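 further: potency means the concentration at half of the fitted maximal effect; potency reflects cytotoxicity seen as loss of intracellular ATP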
Method in brief: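 AC50 values come from Hill-equation fits of intracellular ATP loss, measured by CellTiter-Glo luminescence. Normal lung fibroblasts (MRC5) had 40 hr compound treatment at 37 C, normalized between DMSO and 100 uM tamoxifen.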

[6] = Cell Viability - SK-N-SH (AID 435); details: SK-N-SH neuroblastoma cell viability qHTS;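 further: potency means the concentration at half of the fitted maximal effect; compound exposure lasted 40 h at 37 °C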
Method in brief: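 SK-N-SH human neuroblastoma cells (1500/well) were exposed to compounds in complete medium for 40 h at 37 °C, and intracellular ATP was then measured by CellTiter-Glo luminescence. AC50 was taken from Hill fits, normalized to DMSO and 100 uM tamoxifen.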

[7] = target: Mitogen-activated protein kinase 10 (Mus musculus) (UniProt Q61831); assay: JNK3 AlphaScreen Assay (AID 530; active means well fitted curve in either direction with a large enough effect, not every such curve was filed as active;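 further: kinase came from lysate of stimulated human HepG2 cells; signal reports phosphorylation of biotinylated GST-cJun 1-79 at Ser73 with 10 µM ATP; on the % scale 0 is the no-effect control and ±100 the full control effect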); details: JNK3 lysate, c-Jun phosphorylation; series mostly up to 57.1 µM
Method in brief: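 qHTS titrations with 15 min compound pre-incubation before adding ATP (10 uM final). Read-out: AlphaScreen of Ser73-phosphorylated biotin-GST-cJun using HepG2 lysate JNK3 activated by IL-1β and TNFα.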

[8] = Cell Viability - N2a (AID 540; active means well fitted curve in the direction sought with a large enough effect; an effect the other way counts as inactive or inconclusive;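 further: plate controls were DMSO alone for no effect and tamoxifen control for full effect; nearly all actives have a fitted effect of over 45% in size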); details: N2a mouse neuroblastoma cell viability; activity change, negative = cytotoxicity: at 92.2 µM (top of the series)
Method in brief: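 Cytotoxicity was scored as loss of cellular ATP in N2a cells, a mouse neuroblastoma line. Compounds are applied in a qHTS concentration series for 40 hr at 37 °C.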

[9] = Cell Viability - NIH 3T3 (AID 541; active means well fitted curve in the direction sought with a large enough effect; an effect the other way counts as inactive or inconclusive;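 further: plate controls were DMSO alone for no effect and tamoxifen positive control for full effect; nearly all actives have a fitted effect of over 25% in size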); details: NIH 3T3 cell viability, qHTS; activity change, negative = cytotoxicity: at 92.2 µM (top of the series)
Method in brief: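 Cells seeded at 1000/well, rested 5 hr at 37 °C, then dosed and incubated 40 hr at 37 °C. CellTiter-Glo added, 20 min room temperature, luminescence read. AC50 by Hill fit.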

[10] = Cell Viability - HUV-EC-C (AID 542; active means well fitted curve in the direction sought with a large enough effect; an effect the other way counts as inactive or inconclusive; further: on the % scale 0 is the no-effect control and ±100 the full control effect; nearly all actives have a fitted effect of over 35% in size); details: HUV-EC-C endothelial cell viability, qHTS; series mostly up to 92.2 µM
Method in brief: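 Cells were seeded at 1000 per well and incubated 5 hr at 37 °C before compound addition. After 40 hr at 37 °C, CellTiter-Glo reagent was added for 20 min and luminescence read. AC50 values came from Hill-equation modelling.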

Row | SMILES | Potency [1] | Potency [2] | Potency [3] | Potency [4] | Potency [5] | Potency [6] | outcome [7] | activity change, negative = cytotoxicity [8] | Potency [9] | Potency [10]
1 | O=C(O)c1ccccc1Cl | > 92 µM | > 92 µM | > 92 µM | > 92 µM | > 92 µM | > 92 µM | inactive | -6.85% | inactive | –
2 | Clc1ccc(Cl)c(Cl)c1Cl | > 92 µM | > 92 µM | > 92 µM | > 92 µM | > 92 µM | > 92 µM | inactive | -2.29% | inactive | –
3 | Cc1ccccc1C(=O)O | > 92 µM | > 92 µM | > 92 µM | > 92 µM | > 92 µM | > 92 µM | inactive | -16.3% | inactive | inactive
4 | CCCCCCC(=O)O | > 92 µM | > 92 µM | > 92 µM | > 92 µM | > 92 µM | > 92 µM | inactive | -3.74% | inactive | –
5 | CCCCC(CC)COCC1CO1 (centres undefined) | > 92 µM | > 92 µM | > 92 µM | > 92 µM | > 92 µM | > 92 µM | inactive | -13.9% | inactive | –
6 | C[C@@H]1CC2(OC[C@]3(C)O[C@H]23)O[C@H]2C[C@@]3(C)[C@@H]4CC[C@H]5C(C)(C)C(O[C@@H]6OC[C@@H](O)[C@H](O)[C@H]6O)CC[C@@]56C[C@@]46CC[C@]3(C)[C@@H]12 (some centres undefined) | > 92 µM | > 92 µM | > 92 µM | > 92 µM | > 92 µM | > 92 µM | inactive | 11% | inactive | –
7 | COC(=O)CCC(=O)OC | > 92 µM | > 92 µM | > 92 µM | > 92 µM | > 92 µM | > 92 µM | inactive | -1.63% | inactive | inactive
8 | CC#N | > 92 µM | > 92 µM | > 92 µM | > 92 µM | > 92 µM | > 92 µM | inactive | 0.749% | inactive | inactive
9 | CCC(C)O (centres undefined) | > 92 µM | > 92 µM | > 92 µM | > 92 µM | > 92 µM | > 92 µM | inactive | -8.95% | inactive | –
10 | CN(C)CCCCl | > 92 µM | > 92 µM | > 92 µM | > 92 µM | > 92 µM | > 92 µM | inactive | -0.582% | inactive | –
11 | O=C(Cl)c1c(Cl)cccc1Cl | > 92 µM | > 92 µM | > 92 µM | > 92 µM | > 92 µM | > 92 µM | inactive | 1.05% | inactive | inactive
12 | CCCCC(=O)N(C)C | > 92 µM | > 92 µM | > 92 µM | > 92 µM | > 92 µM | > 92 µM | inactive | -2.03% | inactive | inactive
13 | Cc1ccc2oc(=O)ccc2c1 | > 92 µM | > 92 µM | > 92 µM | > 92 µM | > 92 µM | > 92 µM | inactive | -1.53% | inactive | –
14 | Nc1cc(S(=O)(=O)O)ccc1O | > 92 µM | > 92 µM | > 92 µM | > 92 µM | > 92 µM | > 92 µM | inactive | -15.5% | inactive | –
15 | Nc1ccc([N+](=O)[O-])c(N)c1 | > 92 µM | > 92 µM | > 92 µM | > 92 µM | > 92 µM | > 92 µM | inactive | 0.888% | inactive | –
16 | CC(C)(O)C(=O)O | > 92 µM | > 92 µM | > 92 µM | > 92 µM | > 92 µM | > 92 µM | inactive | 4.75% | inactive | –
17 | Cc1ccc(C(C)(C)C)cc1 | > 92 µM | > 92 µM | > 92 µM | > 92 µM | > 92 µM | > 92 µM | inactive | -7.24% | inactive | inactive
18 | CCCCCCO | > 92 µM | > 92 µM | > 92 µM | > 92 µM | > 92 µM | > 92 µM | inactive | 4.85% | – | –

Row | SMILES | Potency [1] | Potency [2] | Potency [3] | Potency [4] | Potency [5] | Potency [6] | outcome [7] | activity change, negative = cytotoxicity [8] | Potency [9] | Potency [10]
19 | C=Cc1ccc(C=C)cc1 | > 92 µM | > 92 µM | > 92 µM | > 92 µM | > 92 µM | > 92 µM | inactive | -7.69% | inactive | inactive
20 | CC(N)CN (centres undefined) | > 92 µM | > 92 µM | > 92 µM | > 92 µM | > 92 µM | > 92 µM | inactive | 3.26% | inactive | inactive
21 | O=C(O)/C=C/C(=O)O | > 92 µM | > 92 µM | > 92 µM | > 92 µM | > 92 µM | > 92 µM | inactive | 4.39% | inactive | inactive
22 | O=C(O)CCSSCCC(=O)O | > 92 µM | > 92 µM | > 92 µM | > 92 µM | > 92 µM | > 92 µM | inactive | 1.39% | inactive | –
23 | CCCC(Cl)CCCC(Cl)CCC(Cl)CCC(Cl)CCC(Cl)CCCC(Cl)CCC (centres undefined) | > 92 µM | > 92 µM | > 92 µM | > 92 µM | > 92 µM | > 92 µM | inactive | -0.927% | inactive | –
24 | CC(=O)CCc1ccccc1 | > 92 µM | > 92 µM | > 92 µM | > 92 µM | > 92 µM | > 92 µM | inactive | -2.11% | inactive | –
25 | Cc1cccc(C)c1[N+](=O)[O-] | > 92 µM | > 92 µM | > 92 µM | > 92 µM | > 92 µM | > 92 µM | inactive | -11.3% | inactive | –
26 | O=Nc1ccc(NO)cc1 | > 92 µM | 51.1 µM (active) | > 92 µM | > 92 µM | > 92 µM | > 92 µM | inactive | 16.3% | inactive | –
27 | C=C(C)C(=O)OCCCCCC | > 92 µM | > 92 µM | > 92 µM | > 92 µM | > 92 µM | > 92 µM | inactive | -2.36% | inactive | –
28 | CC(=O)c1ccccn1 | > 92 µM | > 92 µM | > 92 µM | > 92 µM | > 92 µM | > 92 µM | inactive | -1.85% | inactive | –
29 | CSc1ccc(C=O)cc1 | > 92 µM | > 92 µM | > 92 µM | > 92 µM | > 92 µM | > 92 µM | inactive | 0.565% | – | –
30 | ICCc1ccccc1 | > 92 µM | > 92 µM | > 92 µM | > 92 µM | > 92 µM | > 92 µM | inactive | 0.359% | inactive | inactive
31 | CCCC=O | > 92 µM | > 92 µM | > 92 µM | > 92 µM | > 92 µM | > 92 µM | inactive | -20.1% | inactive | –
32 | CCC1CO1 (centres undefined) | > 92 µM | > 92 µM | > 92 µM | > 92 µM | > 92 µM | > 92 µM | inactive | -4.66% | inactive | –
33 | COc1cccc(N)c1 | > 92 µM | > 92 µM | > 92 µM | > 92 µM | > 92 µM | > 92 µM | inactive | -15.1% | inactive | inactive
34 | O=[N+]([O-])c1ccc(CCO)cc1 | > 92 µM | > 92 µM | > 92 µM | > 92 µM | > 92 µM | > 92 µM | inactive | -10.2% | – | –
35 | CCCCOCCOCCSC#N | > 92 µM | > 92 µM | > 92 µM | > 92 µM | > 92 µM | > 92 µM | inactive | 0.328% | inactive | inactive
